Reference: PubChem BioAssay (NCATS)
The source made the active and inactive calls. No rule for the calls is given here.

Assay: qHTS assay for small molecule activators of the human pregnane X receptor (PXR) signaling pathway (AID 720659)
Details: DPX-2 HepG2 CYP3A4-luciferase, 24 h; series mostly up to 92.3 µM

Structure (SMILES) | outcome
CC(O)(P(=O)(O)O)P(=O)(O)O | inactive
C[C@H]1C[C@H]2[C@@H]3CCC4=CC(=O)C=C[C@]4(C)[C@@]3(Cl)[C@@H](O)C[C@]2(C)[C@@]1(O)C(=O)CO | inactive
COc1cccc2c1C(=O)c1c(O)c3c(c(O)c1C2=O)C[C@@](O)(C(=O)CO)C[C@@H]3O[C@H]1C[C@H](N)[C@H](O)[C@H](C)O1 | inactive
